# From PubChem
# Hits are enriched below; roughly 18% of the tested compounds scored in any of these assays.
# HepG2 tox = kills HepG2 cells in TGF-b inhibitor counter-screen | 410,000 tested, 0.76% active | Potency, µM (highest dose often 46.1 µM), hits mostly cytotoxic | AID 588856 | HepG2 CAGA-GFP viability, ATP luminescence, 18 h
#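 CellTiter-Glo luminescence gave cytotoxicity after 18 hours at 37 degrees C. The cells were HepG2 CAGA-GFP in 1% FBS DMEM, stimulated with 500 pg/mL TGF-beta after compound addition. %Activity was normalised to no-cell wells (complete cell-killing) and DMSO (no toxicity), and curves were fitted and classified.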
# TDP1 block = blocks human tyrosyl-DNA phosphodiesterase 1. recombinant TDP1, AlphaScreen DNA substrate cleavage. Potency, µM (highest dose often 130 µM), hits mostly inhibitors. 350,000 tested, 0.28% active; note: nearly all actives have a fitted effect of over 40% in size
# Target sequence (Q9NUW8 whole entry, looked up): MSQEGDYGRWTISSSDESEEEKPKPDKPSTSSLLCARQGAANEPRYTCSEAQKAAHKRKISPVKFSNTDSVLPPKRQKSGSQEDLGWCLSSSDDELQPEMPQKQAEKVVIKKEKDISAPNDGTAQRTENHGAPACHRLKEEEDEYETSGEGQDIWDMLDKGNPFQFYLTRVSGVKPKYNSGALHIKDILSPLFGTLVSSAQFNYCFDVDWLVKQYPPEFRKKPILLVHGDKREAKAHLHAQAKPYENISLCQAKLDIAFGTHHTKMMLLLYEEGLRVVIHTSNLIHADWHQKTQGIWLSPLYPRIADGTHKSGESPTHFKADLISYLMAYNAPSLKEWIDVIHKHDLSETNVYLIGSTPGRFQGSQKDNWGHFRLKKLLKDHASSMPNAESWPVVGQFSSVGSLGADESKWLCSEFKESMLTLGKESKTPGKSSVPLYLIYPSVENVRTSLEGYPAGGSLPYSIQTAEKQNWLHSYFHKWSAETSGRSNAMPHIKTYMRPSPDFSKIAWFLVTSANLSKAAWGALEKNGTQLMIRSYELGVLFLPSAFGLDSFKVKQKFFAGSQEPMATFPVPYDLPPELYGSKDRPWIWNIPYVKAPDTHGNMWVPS
#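 AlphaScreen read-out: signal falls as enzyme removes the 3' tyrosine-FITC from a 5'-biotinylated DNA oligo (15 nM, 5 min, RT). Enzyme was E. coli-made recombinant Tdp1 at 1 nM, exposed to compound for 15 min beforehand; beads 10 ug/ml, 10 min.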
# DT40 TDP1 no CPT = qHTS for Inhibitors of human tyrosyl-DNA phosphodiesterase 1 (TDP1): qHTS in cells in absence of CPT. DT40 Tdp1-/- hTDP1 cells, no CPT, ATP luminescence, 48 h. Potency, µM (top dose mostly 46.2 µM), hits mostly inhibitors. 420,000 tested, 15% active. AID 686978, 2013; note: nearly all actives have a fitted effect of over 55% in size
#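 No-CPT arm: Tdp1-/-;hTDP1 DT40 cells (400/well) plus compounds, incubated ≥48 hr at 37 °C. Readout CellTiter-Glo luminescence.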
# IL-1B inflam inh = inflammasome signaling inhibition, IL-1 beta readout | AID 743279 | activity change, % at 57.5 µM | THP-1 LPS/ATP IL-1B secretion, AlphaLISA, 16 h; stronger effect = lower value | 360,000 tested, 4.7% active; in the data active = activity change below about -50%; inconclusive = mostly about -30% to -49%
#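 Secreted IL-1B measured by AlphaLISA bead assay after 16 h compound exposure of THP-1 cells; compounds (final up to 57.5 uM) added 1 h before LPS (250 ng/mL) and ATP (1.25 mM) stimulation; lower signal means less secretion.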
# TGFb SMAD3 inh = TGF-b pathway inhibition; AID 588855; HepG2 CAGA-GFP TGF-b/SMAD3 reporter, GFP fluorescence, 18 h; TGF-beta stimulated, 500 pg/mL final; 410,000 tested, 1.2% active; Potency, µM (series often up to 46.1 µM), most hits filed as inhibitors; note: nearly all actives have a fitted effect of over 65% in size
#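 Inhibition of TGF-beta-driven CAGA-GFP reporter expression in HEPG2 cells is measured by cellular GFP fluorescence after 18 h stimulation with 500 pg/mL recombinant TGF-beta in 1% FBS medium at 37 degrees C.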
# DT40 TDP1 CPT = growth inhibition of DT40 Tdp1-/-;hTDP1 cells with camptothecin (screen for TDP1 inhibitors); AID 686979; Potency, µM (titrated, usually from 46.2 µM), actives largely listed as inhibitors; chicken DT40 Tdp1-/-;hTDP1 cells + 20 nM CPT, ATP luminescence, 48 h; 420,000 tested, 12% active; note: nearly all actives have a fitted effect of over 55% in size
#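 Chicken DT40 Tdp1-/- cells complemented with human TDP1, 400 cells/well, exposed to compounds plus 20 nM camptothecin for at least 48 h at 37 C; viability read as ATP content by CellTiter-Glo luminescence.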
# A number is an active result; 0 = inactive; ? = inconclusive; - = no result given; [ ] = dose if it differs, or a comment. Unless noted, calls come from the whole dose curve; as a rule, active = well fitted curve in the direction sought with a large enough effect; inconclusive = small, poorly fitted or top-dose-only effect, or another doubt; inactive = no such curve, though single readings can be large; an effect the other way counts as inactive or inconclusive.
SMILES,HepG2 tox,TDP1 block,DT40 TDP1 no CPT,IL-1B inflam inh,TGFb SMAD3 inh,DT40 TDP1 CPT
O=C(/C=C/c1c(Cl)cccc1Cl)N1CCOCC1,0,-,?,0,0,0
CCOC(=O)C1(CC2CCCCO2)CCN(Cc2ccccc2-c2ccco2)CC1 (stereo unspecified),0,0,21µM,0,?,?
O=C(NCCc1ccccc1)c1ccc2c(c1)nc1n2CCOC1,0,0,0,-,0,0
O=C(CN1C(=O)NC2(CCCCC2)C1=O)N1CCN(c2ncccn2)CC1,0,0,0,0,0,0
COc1ccc(-c2nc3cnc(N4CCNCC4)nc3n(Cc3cccc(OC)c3)c2=O)cc1,-,-,4.61µM,-,-,6.51µM
Cc1ccc2c(c1)c(=O)c1ccccc1n2CCCC(=O)Nc1ccc(C)c(C)c1,0,0[12.3 µM],23.1µM,-,?,23.1µM
CCS(=O)(=O)c1ncc(Cl)c(C(=O)Nc2ccc(C)cc2)n1,0,0,1.8µM,-99,?,1.6µM
CC(C)c1ccc(OCC(=O)Nc2ccc3oc(=O)ccc3c2)cc1,0,-,0,0,0,0
CN(C=O)c1cc([N+](=O)[O-])ccc1OCc1ccccc1,0,-,?,0,0,0
O=C(O)CCNc1cc(N2CCN(C(=O)c3ccco3)CC2)c2noc3c2c1C(=O)c1ccccc1-3,0,0,0,-71,0,0
CC1=C(C(=O)Nc2ccc(C(=O)N3CCN(c4cccc(Cl)c4)CC3)cc2)SCCO1,0,0,0,?,0,?
COc1ccc(C=C2CS(=O)(=O)CC(=Cc3ccc(OC)cc3)C2=O)cc1,0,-,1.3µM,-107,5µM,1.8µM
CCON1C(=O)C(C)(C)N(OCC)C(=O)C1(C)C,0,-,11.6µM,0,0,?
COc1ccc(/C=C2\SC(=O)NC2=S)cc1OC,0,0,?,-73.7,0,10.3µM
O=C(COc1ccccc1Cl)NCCNC(=O)c1cccnc1,0,0[0.0935 µM],0,0,0,0
O=C(NC(=S)NNC(=O)c1ccccc1O)c1ccc([N+](=O)[O-])cc1,0,-,15µM,0,0,26µM
C[C@@H]1[C@H]2CCCC[C@H]2CN(C(=O)OC(C)(C)C)[C@@H]1c1cn(Cc2ccccc2)c2ccc(F)cc12,0,0,16µM,0,0,?
CN(C)S(=O)(=O)N1CCC(Oc2cccc(C(=O)N3CCSCC3)c2)CC1,0,0,0,0,0,0
Cc1c(Cl)cccc1NC(=S)N1CCN(Cc2ccccc2)CC1,0,0,0,0,0,0
CCCCn1nnnc1C(c1ccccc1)N1CCN(c2cccc(C(F)(F)F)n2)CC1 (stereo unspecified),-,-,?,0,-,?
CCN(CC)c1ncnc2c1ncn2Cc1c(Cl)cccc1Cl,0,0,?,0,0,?
COC(=O)c1c(C)nc(C)c(C(=O)OC)c1-c1ccccc1[N+](=O)[O-],-,0,-,-,-,-
Cn1c(=O)[nH]c(=O)c2c1nc(N1CCCCC1)n2CCSc1nc2ccccc2o1,0,0,0,0,0,0
Cc1ccc(CN(C)C(=O)COC(=O)CSc2cc(C)c3ccccc3n2)cc1,0,0,0,0,0,0
CCN1C(=O)c2ccc(C(=O)Nc3cccc(C(=O)O)c3)cc2C1=O,0,-,0,0,0,0
SMILES,HepG2 tox,TDP1 block,DT40 TDP1 no CPT,IL-1B inflam inh,TGFb SMAD3 inh,DT40 TDP1 CPT
OC[C@@H]1CN(Cc2ccccc2)C[C@H](n2cnc3c(NC4CC4)ncnc32)O1,0,-,0,0,0,0
Cc1cccc(C)c1NC(=O)Cn1c(=O)n(CCC(=O)NCc2ccc3c(c2)OCO3)c(=O)c2sccc21,0,0,0,-,0,0
C=CCc1ccc(OCCCCOc2ccc(C(=O)O)cc2)c(OC)c1,0,0,0,0,0,0
C=CCn1c(C)cc(C(=O)CSc2nnc(NCc3ccccc3)s2)c1C,0,0,14.6µM,0,?,9.2µM
CCN1C(=O)C(=Cc2cccc(OC)c2Oc2ccc([N+](=O)[O-])cc2[N+](=O)[O-])SC1=S,0,-,1.46µM,-94.8,0,1.46µM
COc1ccc(N2C(N)=NC(N)=NC2(C)C)cc1,0,0,0.326µM,0,0,?
CCc1ccc(OCCCCn2c(CCNC(=O)C3CCCCC3)nc3ccccc32)cc1,0,0,10µM,-,0,7.1µM
S=C(NCCSCc1ccc(Cl)cc1)Nc1ccccc1,0,0,?,?,?,?
CN(C)c1ncnc2sc(-c3ccccc3)cc12,0,0,0,-55,0,?
